Laboratory results from PubChem BioAssay.
Values joined by “and” are separate entries in the source; they are usually repeats but may differ in a detail not shown here. Equal values may be shown once. Active and inactive are the calls of the source.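 How the source made its calls, unless noted: active means aptamer binding inhibition above 30%, about 3 SD of noise from non-fluorescent compounds; inactive means inhibition at or below 30%.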

Tested on: not listed separately
Test: calorie-restriction mimetic ROS inhibitors, yeast – validation compound set, pilot screen (AID 2706;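 active means superoxide response below 65% of plate, a cut near 3 SD across the whole screen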;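 further: yeast exposed to compound for one week at 30 degrees C before staining; 100% = mean of all compound wells on the same plate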)
Conditions: S. cerevisiae aging, superoxide DHE fluorescence; at 10 µM; hits give low values

For CC1(C)CC(=O)c2cn3c(nc2C1)nc1ccccc13, which superoxide response (% of plate) is on record?
Its superoxide response (% of plate) is 107% (inactive).

Which superoxide response (% of plate) does the source give for COc1ccc(C(=O)N2c3cc4c(cc3C(C)=CC2(C)C)OCO4)cc1 here?
The superoxide response (% of plate) was 98.5% (inactive).

Which superoxide response (% of plate) does the source give for CCc1oc2ccccc2c1C(=O)c1cc(Br)c(O)c(Br)c1 here?
Its superoxide response (% of plate) is 118% (inactive).

For Cc1oc2cc(O)cc(O)c2c(=O)c1-c1ccc2c(c1)OCCCO2, which superoxide response (% of plate) is on record?
The superoxide response (% of plate) was 100% (inactive).

Which superoxide response (% of plate) does the source give for CCCC(=O)Nc1ncnc2c1ncn2[C@@H]1O[C@@H]2COP(=O)(O)O[C@H]2[C@H]1OC(=O)CCC here?
Its superoxide response (% of plate) is 96.8% (inactive).

For O=C(Cc1ccccc1)NCC(=O)OCC(=O)c1ccccc1Cl, which superoxide response (% of plate) is on record?
Its superoxide response (% of plate) is 92.9% (inactive).

Which superoxide response (% of plate) does the source give for CC/C(=C(\c1ccc(O)cc1)c1ccc(OCCN(C)C)cc1)c1ccccc1 here?
Its superoxide response (% of plate) is 97.5% (inactive).

With CC(C)(C)C(=O)Nc1cccc(OC(F)(F)C(F)Cl)c1 (stereo not drawn) as the compound, how does the superoxide response (% of plate) read?
The superoxide response (% of plate) was 105% (inactive).

With Cc1ccc(/C(=C\CN2CCCC2)c2ccccn2)cc1 as the compound, how does the superoxide response (% of plate) read?
Its superoxide response (% of plate) is 106% (inactive).

With CC(C)(C)c1ccc(/C=C/C(=O)N2CCCCC2)cc1 as the compound, how does the superoxide response (% of plate) read?
The superoxide response (% of plate) was 98.8% (inactive).

For Cn1c(=O)[nH]c(=O)c2c1nc(NCc1ccco1)n2CCCc1ccccc1, which superoxide response (% of plate) is on record?
The superoxide response (% of plate) was 103% (inactive).

Which superoxide response (% of plate) does the source give for CN(C)CCOC(=O)C(c1ccccc1)C1(O)CCCC1 (stereo not drawn) here?
Its superoxide response (% of plate) is 96.1% (inactive).

Which superoxide response (% of plate) does the source give for COc1ccccc1C(=O)Oc1ccc2c(c1)O/C(=C\c1ccncc1)C2=O here?
The superoxide response (% of plate) was 119% (inactive).

Which superoxide response (% of plate) does the source give for CC(=O)CCCCn1c(=O)c2c(ncn2C)n(C)c1=O here?
The superoxide response (% of plate) was 102% (inactive).

With CS(=O)c1ccccc1O (stereo not drawn) as the compound, how does the superoxide response (% of plate) read?
The superoxide response (% of plate) was 47.1% (active).

For COc1cccc(OCc2nnc(-c3cccs3)o2)c1, which superoxide response (% of plate) is on record?
The superoxide response (% of plate) was 104% (inactive).

For CCOC(=O)C(=O)N1CCN(c2ccccc2OC)CC1, which superoxide response (% of plate) is on record?
Its superoxide response (% of plate) is 98% (inactive).

Which superoxide response (% of plate) does the source give for COc1ccc(CCN2C(=O)CSC2c2ccc(OC)c(OC)c2)cc1OC (stereo not drawn) here?
The superoxide response (% of plate) was 104% (inactive).

For CCCCCCCC(=O)OCC(O)CO (stereo not drawn), which superoxide response (% of plate) is on record?
The superoxide response (% of plate) was 110% (inactive).

With CN1CCN(C2=Nc3ccccc3Oc3ccc(Cl)cc32)CC1 as the compound, how does the superoxide response (% of plate) read?
Its superoxide response (% of plate) is 112% (inactive).

With Cc1ccc(CN2CCN(CCCc3ccccc3)CC2CCO)cc1 (stereo not drawn) as the compound, how does the superoxide response (% of plate) read?
The superoxide response (% of plate) was 106% (inactive).

Target: Beta-adrenergic receptor kinase 1 (Homo sapiens) (UniProt P25098)
Test: GRK2 binders displacing RNA aptamer, biochemical, validation, human GRK2, bead flow cytometry (AID 488806)
Conditions: bead-bound GRK2, FAM-aptamer displacement, at 10 µM, hits give high values

Beta-adrenergic receptor kinase 1 (Homo sapiens), sequence (P25098 whole entry, looked up): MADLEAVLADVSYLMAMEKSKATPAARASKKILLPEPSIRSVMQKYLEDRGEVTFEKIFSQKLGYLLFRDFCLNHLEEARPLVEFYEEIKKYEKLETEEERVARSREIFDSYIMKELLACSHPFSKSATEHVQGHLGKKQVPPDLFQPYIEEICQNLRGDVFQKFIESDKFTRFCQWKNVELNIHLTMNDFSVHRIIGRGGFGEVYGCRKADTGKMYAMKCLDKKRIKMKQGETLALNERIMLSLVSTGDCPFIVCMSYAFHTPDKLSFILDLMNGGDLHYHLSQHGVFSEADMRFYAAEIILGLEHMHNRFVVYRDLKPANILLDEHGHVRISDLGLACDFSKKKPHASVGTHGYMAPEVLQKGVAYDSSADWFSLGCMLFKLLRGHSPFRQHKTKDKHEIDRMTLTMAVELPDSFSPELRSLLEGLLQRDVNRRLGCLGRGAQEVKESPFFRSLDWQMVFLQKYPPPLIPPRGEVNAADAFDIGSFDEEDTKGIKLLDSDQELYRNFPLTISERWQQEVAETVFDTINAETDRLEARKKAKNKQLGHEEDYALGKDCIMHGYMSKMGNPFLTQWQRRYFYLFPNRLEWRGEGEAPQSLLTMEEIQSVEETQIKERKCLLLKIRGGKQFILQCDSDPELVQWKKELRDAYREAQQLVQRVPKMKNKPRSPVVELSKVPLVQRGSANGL

For O=C(Cc1ccccc1[N+](=O)[O-])NCc1ccncc1, which aptamer binding inhibition is on record?
The aptamer binding inhibition was 7% (inactive).

Which aptamer binding inhibition does the source give for Cn1nc(-c2ccc(Cl)cc2)nc2c(=O)n(C)c(=O)nc1-2 here?
Its aptamer binding inhibition is 45% (active).

For O=C(O)CCCCCNC(=O)Nc1ccc2c(c1)OCCO2, which aptamer binding inhibition is on record?
The aptamer binding inhibition was -3% (inactive).

For COc1ccc(S(N)(=O)=O)cc1C(N)=O, which aptamer binding inhibition is on record?
The aptamer binding inhibition was 0% (inactive).

With Cc1occc(=O)c1O as the compound, how does the aptamer binding inhibition read?
Its aptamer binding inhibition is 1% (inactive).

For C[C@]12CCC3C(CC=C4C[C@@H](O)CC[C@@]43C)C1CCC2[C@]1(C)CCC(=O)O1 (stereo partly drawn), which aptamer binding inhibition is on record?
Its aptamer binding inhibition is 4% (inactive).

For CC(=O)N(CCC1(c2ccc(C)cc2)CCOC(C(C)C)C1)Cc1ccco1 (stereo not drawn), which aptamer binding inhibition is on record?
The aptamer binding inhibition was -4% (inactive).

Which aptamer binding inhibition does the source give for O=C(CCc1ccccc1)Nc1ccccc1C(F)(F)F here?
The aptamer binding inhibition was 1% (inactive).

Which aptamer binding inhibition does the source give for CN(C)C(=O)Oc1cccc([N+](C)(C)C)c1 here?
The aptamer binding inhibition was -3% (inactive) and 4% (inactive).

Which aptamer binding inhibition does the source give for CCOc1ccc(C(NC(C)=O)c2ccc(OC)c(OC)c2)cc1 (stereo not drawn) here?
Its aptamer binding inhibition is 5% (inactive).

For COc1ccccc1N=CC1=C(O)CC(c2ccccc2)CC1=O (stereo not drawn), which aptamer binding inhibition is on record?
Its aptamer binding inhibition is 2% (inactive).

Which aptamer binding inhibition does the source give for O=C1CC(c2ccc(O)cc2)Oc2cc(O)cc(O)c21 (stereo not drawn) here?
The aptamer binding inhibition was 1% (inactive).

With O=C(NCCO)c1ccc(Cl)c(Cl)c1 as the compound, how does the aptamer binding inhibition read?
Its aptamer binding inhibition is -1% (inactive).

With N/C(Cc1ccc(Cl)cc1Cl)=N\OC(=O)c1ccc(Br)o1 as the compound, how does the aptamer binding inhibition read?
Its aptamer binding inhibition is -2% (inactive).

Which aptamer binding inhibition does the source give for CC1=NN(C(=O)c2ccc(Br)cc2)C(O)(c2ccccc2)C1 (stereo not drawn) here?
The aptamer binding inhibition was 0% (inactive).

With Clc1cc(-c2ccc(/C=N/n3cnnc3)o2)ccc1Br as the compound, how does the aptamer binding inhibition read?
Its aptamer binding inhibition is -5% (inactive).

For O=c1oc2c(CN3CCCCC3)c(O)ccc2c2c1CCCCC2, which aptamer binding inhibition is on record?
The aptamer binding inhibition was 1% (inactive).

For Cc1ccc(-c2nnc(-c3ccc4c(c3)OCO4)o2)cc1, which aptamer binding inhibition is on record?
Its aptamer binding inhibition is -7% (inactive).

For CC1(C)CC(=O)c2cn3c(nc2C1)nc1ccccc13, which aptamer binding inhibition is on record?
The aptamer binding inhibition was -1% (inactive).

Which aptamer binding inhibition does the source give for COc1ccc(C(=O)N2c3cc4c(cc3C(C)=CC2(C)C)OCO4)cc1 here?
Its aptamer binding inhibition is 5% (inactive).

Which aptamer binding inhibition does the source give for CCc1oc2ccccc2c1C(=O)c1cc(Br)c(O)c(Br)c1 here?
Its aptamer binding inhibition is 4% (inactive).

For Cc1oc2cc(O)cc(O)c2c(=O)c1-c1ccc2c(c1)OCCCO2, which aptamer binding inhibition is on record?
Its aptamer binding inhibition is 3% (inactive).

Which aptamer binding inhibition does the source give for CCCC(=O)Nc1ncnc2c1ncn2[C@@H]1O[C@@H]2COP(=O)(O)O[C@H]2[C@H]1OC(=O)CCC here?
Its aptamer binding inhibition is 3% (inactive).

Which aptamer binding inhibition does the source give for O=C(Cc1ccccc1)NCC(=O)OCC(=O)c1ccccc1Cl here?
Its aptamer binding inhibition is 4% (inactive).

With CC/C(=C(\c1ccc(O)cc1)c1ccc(OCCN(C)C)cc1)c1ccccc1 as the compound, how does the aptamer binding inhibition read?
Its aptamer binding inhibition is -6% (inactive).

Which aptamer binding inhibition does the source give for CC(C)(C)C(=O)Nc1cccc(OC(F)(F)C(F)Cl)c1 (stereo not drawn) here?
Its aptamer binding inhibition is 4% (inactive).

With Cc1ccc(/C(=C\CN2CCCC2)c2ccccn2)cc1 as the compound, how does the aptamer binding inhibition read?
Its aptamer binding inhibition is 1% (inactive).
